Test results taken from PubChem BioAssay AID1159580 (chemical genetic matrix, 2015).
Screen size: about 5,500 compounds; about 2,000 (36%) were called active. Another 18% or so got no clear call; they are omitted. No stated cut-off is given here; in the data, active means normalized growth mostly below about 0.91 (no sharp cut-off); inconclusive means no clear call, values can overlap the other calls; inactive means mostly above about 0.92. The list shows a part of the results.

Test: chemical genetic growth profiling, strain panel (AID 1159580);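 further: tested at 20 µM; growth read once vehicle control cultures reached saturation at 30 °C; 1 = growth at the plate median or of vehicle wells; lower values mean less growth of the strain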
Conditions: growth OD
[1] = S. cerevisiae deletion strains, locus YAL013W, strain DEP1, hits give low values
[2] = S. cerevisiae deletion strains, locus YBR229C, strain ROT2, hits give low values
[3] = S. cerevisiae deletion strains, locus YCL061C, strain MRC1, hits give low values
[4] = S. cerevisiae deletion strains, locus YDL101C, strain DUN1, hits give low values
[5] = S. cerevisiae deletion strains, locus YDL134C, strain PPH21, hits give low values
[6] = S. cerevisiae deletion strains, locus YDR150W, strain NUM1, hits give low values
[7] = S. cerevisiae deletion strains, locus YEL061C, strain CIN8, hits give low values
[8] = S. cerevisiae deletion strains, locus YGR078C, strain PAC10, hits give low values
[9] = S. cerevisiae deletion strains, locus YHR030C, strain SLT2, hits give low values
[10] = S. cerevisiae deletion strains, locus YHR087W, strain rtc3, hits give low values
[11] = S. cerevisiae deletion strains, locus YJR043C, strain POL32, hits give low values
[12] = S. cerevisiae deletion strains, locus YJR075W, strain HOC1, hits give low values
[13] = S. cerevisiae deletion strains, locus YLR039C, strain RIC1, hits give low values
[14] = S. cerevisiae deletion strains, locus YLR058C, strain SHM2 (second series), hits give low values
[15] = S. cerevisiae deletion strains, locus YLR085C, strain ARP6, hits give low values
[16] = S. cerevisiae deletion strains, locus YLR262C, strain YPT6, hits give low values
[17] = S. cerevisiae deletion strains, locus YML094W, strain GIM5, hits give low values
[18] = S. cerevisiae deletion strains, locus YMR219W, strain ESC1, hits give low values
[19] = S. cerevisiae deletion strains, locus YMR263W, strain SAP30, hits give low values
[20] = S. cerevisiae deletion strains, locus YNL153C, strain GIM3, hits give low values
[21] = S. cerevisiae deletion strains, locus YNL298W, strain CLA4 (second series), hits give low values
[22] = S. cerevisiae deletion strains, locus YNL322C, strain KRE1, hits give low values
[23] = S. cerevisiae deletion strains, locus YNR030W, strain Alg12, hits give low values
[24] = S. cerevisiae deletion strains, locus YOL006C, strain TOP1, hits give low values
[25] = S. cerevisiae deletion strains, locus YPL055C, strain LGE1, hits give low values
[26] = S. cerevisiae deletion strains, locus YPL241C, strain CIN2, hits give low values
[27] = S. cerevisiae deletion strains, locus YPR135W, strain CTF4, hits give low values

Measured: normalized growth

Clc1cccc(-c2csc(Nc3cccnc3)n2)c1
inactive: [1] 0.935 | [2] 0.998 | [3] 0.957 | [4] 1.04 | [5] 0.997 | [6] 0.954 | [7] 0.993 | [8] 0.979 | S. cerevisiae deletion strains, locus YGR229C, strain SMI1, hits give low values 1 | [9] 0.729 | [10] 0.974 | S. cerevisiae deletion strains, locus YJL187C, strain SWE1, hits give low values 0.957 | [11] 0.921 | [12] 0.978 | [13] 0.951 | [14] 0.99 | [15] 0.839 | [16] 1 | [17] 0.971 | [18] 0.992 | [19] 0.914 | [20] 0.971 | [21] 0.881 | [22] 1 | [23] 0.968 | [24] 0.979 | [25] 0.839 | [26] 0.915 | [27] 0.884 | S. cerevisiae strains, strain wild type, hits give low values 0.997

Clc1ccc(-c2csc(-c3ccno3)n2)s1
active: [5] 0.565 | [7] 0.89 | [9] 0.484 | [13] 0.57 | [14] 0.932 | [15] 0.644 | [16] 0.777 | [18] 0.937 | [24] 0.655 | [26] 0.81
inactive: [1] 0.942 | [2] 0.958 | [3] 0.985 | [4] 0.915 | [6] 1.01 | [8] 0.96 | [10] 0.954 | [11] 1.01 | [12] 0.929 | [17] 0.868 | [19] 0.952 | S. cerevisiae deletion strains, locus YMR307W, strain GAS1, hits give low values 0.702 | S. cerevisiae deletion strains, locus YNL128W, strain TEP1, hits give low values 0.939 | [20] 1 | [21] 0.899 | [22] 0.97 | [23] 0.9 | [25] 0.851 | [27] 0.741

Clc1ccc(-c2csc(Nc3ccccc3)n2)s1
inactive: S. cerevisiae deletion strains, locus YAR019C, strain CDC15, hits give low values 0.933 | S. cerevisiae deletion strains, locus YBL105C, strain PKC1, hits give low values 0.933 | S. cerevisiae deletion strains, locus YBR135W, strain CKS1, hits give low values 0.929 | S. cerevisiae deletion strains, locus YBR136W, strain MEC1, hits give low values 0.923 | S. cerevisiae deletion strains, locus YBR160W, strain CDC28, hits give low values 0.925 | S. cerevisiae deletion strains, locus YDL017W, strain CDC7, hits give low values 0.928 | S. cerevisiae deletion strains, locus YDL028C, strain MPS1, hits give low values 0.936 | [4] 0.943 | S. cerevisiae deletion strains, locus YDL108W, strain KIN28, hits give low values 0.926 | S. cerevisiae deletion strains, locus YDL132W, strain cdc53, hits give low values 0.94 | S. cerevisiae deletion strains, locus YDR052C, strain DBF4, hits give low values 0.933 | S. cerevisiae deletion strains, locus YDR054C, strain cdc34, hits give low values 0.907 | S. cerevisiae deletion strains, locus YDR226W, strain ADK1, hits give low values 0.936 | S. cerevisiae deletion strains, locus YFL009W, strain cdc4, hits give low values 0.929 | S. cerevisiae deletion strains, locus YFL029C, strain CAK1, hits give low values 0.923 | S. cerevisiae deletion strains, locus YFR003C, strain YPI1, hits give low values 0.933 | S. cerevisiae deletion strains, locus YFR028C, strain CDC14, hits give low values 0.926 | S. cerevisiae deletion strains, locus YIL147C, strain SLN1, hits give low values 0.932 | S. cerevisiae deletion strains, locus YJR016C, strain ILV3, hits give low values 0.925 | S. cerevisiae deletion strains, locus YKL193C, strain SDS22, hits give low values 0.921 | S. cerevisiae deletion strains, locus YMR001C, strain CDC5, hits give low values 0.925 | S. cerevisiae deletion strains, locus YMR277W, strain FCP1, hits give low values 0.921 | S. cerevisiae deletion strains, locus YNL006W, strain LST8, hits give low values 0.932 | S. cerevisiae deletion strains, locus YNL161W, strain CBK1, hits give low values 0.923 | S. cerevisiae deletion strains, locus YNL207W, strain RIO2, hits give low values 0.915 | S. cerevisiae deletion strains, locus YNL222W, strain SSU72, hits give low values 0.931 | S. cerevisiae deletion strains, locus YOL078W, strain AVO1, hits give low values 0.926 | S. cerevisiae deletion strains, locus YOR329C, strain SCD5, hits give low values 0.922 | S. cerevisiae deletion strains, locus YPL209C, strain IPL1, hits give low values 0.915 | S. cerevisiae deletion strains, locus YPR025C, strain CCL1, hits give low values 0.926 | S. cerevisiae deletion strains, locus YPR106W, strain ISR1, hits give low values 0.906 | S. cerevisiae deletion strains, locus YPR111W, strain DBF20, hits give low values 0.917 | S. cerevisiae deletion strains, strain NNK1, hits give low values 0.916 | S. cerevisiae deletion strains, strain TSCII, hits give low values 0.92
active: S. cerevisiae deletion strains, locus YDL214C, strain PRR2, hits give low values 0.382 | S. cerevisiae deletion strains, locus YDR477W, strain SNF1, hits give low values 0.24 | S. cerevisiae deletion strains, locus YER123W, strain YCK3, hits give low values 0.354 | S. cerevisiae deletion strains, locus YER133W, strain GLC7, hits give low values 0.363 | S. cerevisiae deletion strains, locus YFR019W, strain FAB1, hits give low values 0.593 | S. cerevisiae deletion strains, locus YGR040W, strain KSS1, hits give low values 0.311 | S. cerevisiae deletion strains, locus YGR052W, strain FMP48, hits give low values 0.203 | S. cerevisiae deletion strains, locus YGR092W, strain DBF2, hits give low values 0.33 | [9] 0.146 | S. cerevisiae deletion strains, locus YHR079C, strain IRE1, hits give low values 0.452 | S. cerevisiae deletion strains, locus YHR082C, strain KSP1, hits give low values 0.23 | S. cerevisiae deletion strains, locus YHR205W, strain SCH9, hits give low values 0.273 | S. cerevisiae deletion strains, locus YJL095W, strain BCK1, hits give low values 0.224 | S. cerevisiae deletion strains, locus YJL157C, strain FAR1, hits give low values 0.434 | S. cerevisiae deletion strains, locus YJR066W, strain TOR1 (second series), hits give low values 0.471 | S. cerevisiae deletion strains, locus YJR066W, strain TOR1, hits give low values 0.276 | S. cerevisiae deletion strains, locus YKL048C, strain ELM1, hits give low values 0.771 | S. cerevisiae deletion strains, locus YKL067W, strain YNK1, hits give low values 0.521 | S. cerevisiae deletion strains, locus YKL101W, strain HSL1, hits give low values 0.451 | S. cerevisiae deletion strains, locus YKL203C, strain TOR2, hits give low values 0.385 | S. cerevisiae deletion strains, locus YLR113W, strain HOG1, hits give low values 0.216 | S. cerevisiae deletion strains, locus YLR133W, strain CKI1, hits give low values 0.39 | S. cerevisiae deletion strains, locus YLR403W, strain SFP1, hits give low values 0.332 | S. cerevisiae deletion strains, locus YML070W, strain DAK1, hits give low values 0.408 | S. cerevisiae deletion strains, locus YMR205C, strain PFK2 (second series), hits give low values 0.578 | S. cerevisiae deletion strains, locus YNL020C, strain ARK1, hits give low values 0.419 | S. cerevisiae deletion strains, locus YNL183C, strain NPR1, hits give low values 0.148 | S. cerevisiae deletion strains, locus YNL307C, strain MCK1 (second series), hits give low values 0.28 | S. cerevisiae deletion strains, locus YOL136C, strain PFK27, hits give low values 0.453 | S. cerevisiae deletion strains, locus YOR061W, strain CKA2, hits give low values 0.414 | S. cerevisiae deletion strains, locus YOR119C, strain RIO1, hits give low values 0.409 | S. cerevisiae deletion strains, locus YOR231W, strain MKK1, hits give low values 0.435 | S. cerevisiae deletion strains, locus YPL031C, strain PHO85, hits give low values 0.295 | S. cerevisiae deletion strains, locus YPL153C, strain RAD53, hits give low values 0.438 | S. cerevisiae deletion strains, locus YPL204W, strain HRR25, hits give low values 0.435 | S. cerevisiae deletion strains, locus YPL256C, strain CLN2, hits give low values 0.289
